Screens from PubChem BioAssay.
HCV inh – inhibitors of hepatitis C virus infection; Potency, µM (top dose mostly 41.8 µM), most hits filed as inhibitors; Huh7.5.1 HCVcc-Cre infection, luciferase reporter, 44 h; 340,000 compounds, 3.4% hits; active means well fitted inhibition curve with a large enough effect; inconclusive means small, poorly fitted or top-dose-only effect, or another doubt; inactive means no such curve, though single readings can be large or run the other way
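Cells (1,000/well) were plated 4 h before compound, then infected with HCVcc-Cre virus (~0.5 moi). After 44 h further culture, infection was read as luciferase luminescence following a 15 min substrate incubation at room temperature.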
Vaccinia Venus – inhibitors of vaccinia virus (Venus reporter). AID 720580. Vaccinia virus Venus reporter expression, fluorescence. 330,000 compounds, 0.46% hits. Potency, µM (doses to about 36.5 µM), usual class: inhibitors; calls by dose curve; tested in A549 cells; further: nearly all actives have a fitted effect of over 30% in size
Vaccinia mCherry – inhibitors of vaccinia virus infection (mCherry reporter signal). Potency, µM (top dose mostly 36.5 µM), most hits filed as inhibitors. Vaccinia virus mCherry reporter infection, fluorescence. AID 720579. 310,000 compounds, 0.63% hits; calls by dose curve; tested in A549 cells; further: nearly all actives have a fitted effect of over 35% in size
Numbers stand for hits; - = inactive; ? = inconclusive; . = not tested or not shown; [ ] = dose if it differs, or a comment. In the library only some 3.3% were active in any assay of this set; here they are far more common.

SMILES | HCV inh | Vaccinia Venus | Vaccinia mCherry
CCC1CN(CCNC(=O)C2CCCCN2C)Cc2cc(OC)ccc2O1 (stereo not drawn) | . | - | -
NC(CS)C(=O)O (stereo not drawn) | . | - | -
CC(C)Oc1ccc(C(=O)Nc2ccccc2N2CCOCC2)cc1 | - | . | .
O=C(c1ccc(Oc2ccc([N+](=O)[O-])cc2)cc1)N1CCCCCC1 | 25µM | - | -
O=C(Cc1ccc(OCC2CCCCC2)cc1)NO | . | - | -
COc1ccc(CN(C)C(=O)C2CCN(C(=O)Nc3ccccc3)CC2)cc1OC | - | . | .
COc1ncnc2c1sc1nc(-c3ccccc3)c3c(c12)CCCC3 | - | . | .
COc1cn(CC(=O)Nc2ccc(C)cc2C)c(CN2CCCCC2)cc1=O | . | - | -
COc1ccc(-c2noc(-c3ccco3)n2)cc1OC | 11µM | - | -
CN(C)c1ccc(/C=C2\CCc3ccccc32)cc1 | . | - | -
CCOC(=O)c1c(NC(=S)N2CCN(C)CC2)sc2c1CCN(C(=O)OCC)C2 | 6.3µM | - | -
COC(=O)c1c(OCc2cccnc2)cc(=O)n2c1CCN(C(=O)c1ccc(OC)c(F)c1)CC2 | . | - | -
O=C(CSc1nc2ccccc2c(=O)n1-c1ccc(SC(F)F)cc1)Nc1ccc(N2CCOCC2)cc1 | - | - | -
CCOc1ccc(-c2noc(-c3cccnc3)n2)cc1OCC | - | - | -
O=C(CN(c1ccc(Cl)cc1)S(=O)(=O)c1ccc(Cl)c([N+](=O)[O-])c1)NCCc1ccc(F)cc1 | ? | - | ?
C=C1C(O)[C@@H]2O[C@]3(CC[C@H](/C=C/C(C)[C@@H]4CC(C)=CC5(O[C@H](C[C@@](C)(O)C(=O)O)CCC5O)O4)O3)CC[C@H]2O[C@@H]1C(O)CC(C)[C@H]1OC2(CCCCO2)CCC1C (stereo partly drawn) | ? | 0.32µM | -
CCCCCn1c(=N)c(S(=O)(=O)c2ccccc2)cc2c(=O)n3ccccc3nc21 | . | - | -
CN1CCN(CCCOc2ccc(-c3ccccc3)cc2)CC1 | 2.8µM | - | -
COc1ccc(-c2noc(-c3ccoc3C)n2)cc1OC | - | . | .
CCOC(=O)c1c(-c2cccs2)csc1NC(=O)CN(CC)CC | 11µM | . | .
CCOC(=O)c1c(C)n(C)c2ccc(O)c(CN3CCN(C)CC3)c12 | ? | - | -
CC(c1ccc(N(C)C)cc1)c1ccnc2ccccc12 (stereo not drawn) | . | - | -
CN(Cc1ccccc1)c1ncnc2sccc12 | 8.9µM | - | -
COc1cc(OC)c(NC(=O)c2ccc(F)cc2)cc1Cl | - | - | -
CCCC(=O)Nc1c(-c2cccc(C)c2)c(=O)c2ccccc2n1C | - | - | -
SMILES | HCV inh | Vaccinia Venus | Vaccinia mCherry
NS(=O)(=O)c1ccc(N/N=C/c2cn(-c3ccccc3)nc2-c2ccccc2)c([N+](=O)[O-])c1 | 10µM | . | .
O=C(CCN1C(=O)c2cccc3cccc(c23)C1=O)N1CCOCC1 | - | - | -
CC(=O)Nc1ccc(NC(=O)COC(=O)c2c(C)nn(-c3ccccc3)c2C)cc1 | ? | - | -
CC(OC(=O)c1cc(Br)ccc1O)C(=O)NC1(C#N)CCCCC1 (stereo not drawn) | ? | - | -
CC1CCCC(C)N1CCCNC(=O)c1ccc2c(c1)NC(=O)c1ccccc1S2 (stereo not drawn) | ? | - | -
CCCCn1nc(NC(=O)c2cccs2)c2cc3cc(OC)ccc3nc21 | 10µM | - | .
COc1ccc(NC(=O)c2cccc([N+](=O)[O-])c2)cc1 | ? | - | -
CCCCNc1nc2c(c(=O)n(Cc3ccc(Cl)cc3)c(=O)n2C)n1C | . | - | -
COCC1CCCN(Cc2ccc3c(c2)CN(C(=O)c2cc(-c4ccccc4)n[nH]2)CCO3)C1 (stereo not drawn) | . | - | -
Cc1ccc(Cn2ncc3c(N4CCN(C)CC4)ncnc32)cc1 | ? | - | -
Cn1c(=O)c2c(nc(SCC(=O)c3cccs3)n2Cc2ccc(F)cc2)n(C)c1=O | 5.01µM | - | -
CCC(=O)N1CCN(c2ccc(NC(=O)c3ccco3)cc2Cl)CC1 | - | - | -
O=C(NCCc1nnc2n1CCN(Cc1ccccn1)CC2)c1ccc(F)cc1 | . | - | -
COc1cc(CNc2nc(C)c([N+](=O)[O-])c(C)c2C#N)cc(OC)c1OC | 6.3µM | - | -
O=C(CCCN1C(=O)c2cccc3cccc(c23)C1=O)N1CCN(c2ccc(F)cc2)CC1 | 11.2µM | - | -
